# Reference: paper PMC7862700, “An all-to-all approach to the identification of sequence-specific readers for epigenetic DNA modifications on cytosine”
# How the values were obtained:
# Assay in all cases: DAPPL (digital affinity profiling via proximity ligation, sequencing); 10 mM Tris-HCl pH 7.5, 50 mM NaCl, 1 mM DTT, 4% glycerol, room temperature, 30 min; GST-TFs on glutathione beads, 16-mer random dsDNA library, 0.1% formaldehyde crosslink after washing; high values mean tight binding
# FEV = biological target: T1, FEV (Homo sapiens, UniProt Q99581 1-238); conditions: protein: recombinant; tags: N-terminal GST; dsDNA, one strand shown
# T1 sequence: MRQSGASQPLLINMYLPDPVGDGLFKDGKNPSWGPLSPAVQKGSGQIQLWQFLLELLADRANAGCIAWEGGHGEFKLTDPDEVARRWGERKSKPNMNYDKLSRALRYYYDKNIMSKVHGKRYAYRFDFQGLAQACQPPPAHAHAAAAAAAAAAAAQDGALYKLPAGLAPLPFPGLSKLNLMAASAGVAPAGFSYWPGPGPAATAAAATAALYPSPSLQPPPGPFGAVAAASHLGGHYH
# Method in brief: (§1)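 In yeast, human transcription factors were expressed with a GST fusion, then pulled down on glutathione beads and given DNA barcodes. Pooled with a tag-only sample, they were exposed to 200 nmole of a 16-mer random double-stranded DNA library (Tris/NaCl/DTT/glycerol buffer, room temperature, 30 min), washed, crosslinked with 0.1% formaldehyde, proximity-ligated using BsaI/T4 ligase for 1 h at 37 °C, PCR-amplified and read on an Illumina NextSeq500. Each hexamer's frequency of reads for a factor, divided by the matching frequency for the tag-only sample, gives the binding signal.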
# ETV5 = ETV5 (Homo sapiens, UniProt P41161 1-510); conditions: protein: recombinant; tags: N-terminal GST; dsDNA, one strand shown
# Chain of ETV5 (P41161 whole entry): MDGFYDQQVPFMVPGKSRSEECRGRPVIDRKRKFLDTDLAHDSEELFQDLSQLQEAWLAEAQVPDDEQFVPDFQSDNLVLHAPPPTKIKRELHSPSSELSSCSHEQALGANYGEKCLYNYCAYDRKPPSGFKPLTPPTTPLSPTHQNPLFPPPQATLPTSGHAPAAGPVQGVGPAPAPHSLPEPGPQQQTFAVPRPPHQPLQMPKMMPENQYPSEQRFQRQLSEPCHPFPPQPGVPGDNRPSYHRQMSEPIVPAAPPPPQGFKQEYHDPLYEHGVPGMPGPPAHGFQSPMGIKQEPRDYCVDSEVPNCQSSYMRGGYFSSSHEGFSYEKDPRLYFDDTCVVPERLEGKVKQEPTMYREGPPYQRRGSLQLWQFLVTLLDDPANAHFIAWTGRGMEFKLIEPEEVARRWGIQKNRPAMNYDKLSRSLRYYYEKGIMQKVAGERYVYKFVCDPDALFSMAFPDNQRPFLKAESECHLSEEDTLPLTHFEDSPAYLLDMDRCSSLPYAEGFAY
# Method in brief: as §1
# HSF1 = HSF1 (Homo sapiens, UniProt Q00613 1-529); conditions: protein: recombinant; tags: N-terminal GST; chain copies: 3; dsDNA, one strand shown
# Chain of HSF1 (Q00613 whole entry): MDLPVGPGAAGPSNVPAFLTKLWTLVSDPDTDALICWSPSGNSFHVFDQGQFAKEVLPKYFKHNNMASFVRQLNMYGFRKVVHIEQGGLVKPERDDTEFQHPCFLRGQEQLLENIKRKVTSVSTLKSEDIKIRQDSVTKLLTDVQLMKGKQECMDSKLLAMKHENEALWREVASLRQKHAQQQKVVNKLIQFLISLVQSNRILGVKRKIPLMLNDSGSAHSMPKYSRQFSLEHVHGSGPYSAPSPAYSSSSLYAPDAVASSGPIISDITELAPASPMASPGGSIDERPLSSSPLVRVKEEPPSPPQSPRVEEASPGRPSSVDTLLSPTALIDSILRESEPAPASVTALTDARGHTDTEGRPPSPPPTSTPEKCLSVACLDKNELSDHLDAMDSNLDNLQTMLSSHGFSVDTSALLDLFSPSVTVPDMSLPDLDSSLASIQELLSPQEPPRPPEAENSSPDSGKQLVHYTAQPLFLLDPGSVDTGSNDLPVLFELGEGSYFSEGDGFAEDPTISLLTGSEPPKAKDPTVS
# Method in brief: as §1
# SPIC = biological target: T2, SPIC (Homo sapiens, UniProt Q8N5J4 1-248); conditions: protein: recombinant; tags: N-terminal GST; dsDNA, one strand shown
# T2 sequence: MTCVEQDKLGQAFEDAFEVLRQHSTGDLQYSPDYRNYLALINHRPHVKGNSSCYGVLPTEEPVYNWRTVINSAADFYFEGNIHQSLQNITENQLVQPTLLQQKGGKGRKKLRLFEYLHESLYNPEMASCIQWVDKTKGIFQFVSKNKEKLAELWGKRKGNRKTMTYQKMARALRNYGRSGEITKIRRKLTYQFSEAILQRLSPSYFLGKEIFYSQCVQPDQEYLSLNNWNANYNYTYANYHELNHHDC
# Method in brief: as §1
# ELF4 = ELF4 (Homo sapiens, UniProt Q99607 1-663); conditions: protein: recombinant; tags: N-terminal GST; dsDNA, one strand shown
# Chain of ELF4 (Q99607 whole entry): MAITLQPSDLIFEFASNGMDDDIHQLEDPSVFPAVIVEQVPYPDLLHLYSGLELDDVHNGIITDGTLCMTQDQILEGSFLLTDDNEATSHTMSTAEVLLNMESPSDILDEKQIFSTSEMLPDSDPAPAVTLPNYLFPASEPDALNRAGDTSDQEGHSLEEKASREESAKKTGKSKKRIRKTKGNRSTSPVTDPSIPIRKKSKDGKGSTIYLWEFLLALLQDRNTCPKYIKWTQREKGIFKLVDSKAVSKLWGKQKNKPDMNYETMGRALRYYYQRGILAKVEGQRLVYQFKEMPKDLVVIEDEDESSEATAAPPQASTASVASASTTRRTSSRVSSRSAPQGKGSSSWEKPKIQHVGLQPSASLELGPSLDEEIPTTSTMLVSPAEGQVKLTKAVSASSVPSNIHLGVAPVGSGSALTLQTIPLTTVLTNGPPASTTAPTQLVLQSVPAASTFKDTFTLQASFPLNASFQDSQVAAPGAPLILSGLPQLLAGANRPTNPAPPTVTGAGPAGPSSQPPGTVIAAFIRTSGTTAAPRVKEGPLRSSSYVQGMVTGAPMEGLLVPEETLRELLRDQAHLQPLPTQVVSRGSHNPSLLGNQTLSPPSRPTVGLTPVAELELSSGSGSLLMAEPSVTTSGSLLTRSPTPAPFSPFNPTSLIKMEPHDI
# Method in brief: as §1
# ELK4 = biological target: T3, ELK4 (Homo sapiens, UniProt P28324-2 1-405); conditions: protein: recombinant; tags: N-terminal GST; dsDNA, one strand shown
# T3 sequence: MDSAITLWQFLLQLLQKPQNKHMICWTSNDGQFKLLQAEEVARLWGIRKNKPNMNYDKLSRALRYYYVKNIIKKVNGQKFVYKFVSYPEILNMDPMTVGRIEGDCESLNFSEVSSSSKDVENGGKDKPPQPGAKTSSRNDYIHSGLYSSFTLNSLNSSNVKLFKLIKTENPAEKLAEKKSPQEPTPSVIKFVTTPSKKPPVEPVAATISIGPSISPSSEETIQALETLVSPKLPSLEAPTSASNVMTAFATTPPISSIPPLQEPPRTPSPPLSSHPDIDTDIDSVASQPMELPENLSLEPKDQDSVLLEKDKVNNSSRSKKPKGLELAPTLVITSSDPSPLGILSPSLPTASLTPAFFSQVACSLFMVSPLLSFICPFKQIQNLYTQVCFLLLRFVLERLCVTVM
# Method in brief: as §1
# ETV2 = biological target: T4, ETV2 (Homo sapiens, UniProt O00321 1-342); conditions: protein: recombinant; tags: N-terminal GST; dsDNA, one strand shown
# T4 sequence: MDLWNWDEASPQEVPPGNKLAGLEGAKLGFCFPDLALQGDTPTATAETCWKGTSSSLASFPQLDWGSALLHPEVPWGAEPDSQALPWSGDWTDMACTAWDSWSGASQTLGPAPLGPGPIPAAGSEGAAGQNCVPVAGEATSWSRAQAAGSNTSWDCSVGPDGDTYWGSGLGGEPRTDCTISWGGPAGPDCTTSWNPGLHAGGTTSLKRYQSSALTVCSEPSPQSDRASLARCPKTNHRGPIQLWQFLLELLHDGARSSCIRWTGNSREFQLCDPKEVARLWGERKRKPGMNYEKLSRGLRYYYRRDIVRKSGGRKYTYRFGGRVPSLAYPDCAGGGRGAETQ
# Method in brief: as §1
# ELF3 = biological target: T5, ELF3 (Homo sapiens, UniProt P78545 1-371); conditions: protein: recombinant; tags: N-terminal GST; dsDNA, one strand shown
# T5 sequence: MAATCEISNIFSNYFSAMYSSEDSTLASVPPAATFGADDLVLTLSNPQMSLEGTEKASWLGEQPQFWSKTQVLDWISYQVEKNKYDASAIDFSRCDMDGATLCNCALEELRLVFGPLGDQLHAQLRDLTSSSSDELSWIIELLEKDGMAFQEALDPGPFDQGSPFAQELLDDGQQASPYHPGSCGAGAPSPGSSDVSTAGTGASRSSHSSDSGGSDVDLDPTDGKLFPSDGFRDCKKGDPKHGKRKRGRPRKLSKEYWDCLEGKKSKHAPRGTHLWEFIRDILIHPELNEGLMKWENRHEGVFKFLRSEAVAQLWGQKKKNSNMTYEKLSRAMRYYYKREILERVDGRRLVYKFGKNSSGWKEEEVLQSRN
# Method in brief: as §1
# ETV1 = ETV1 (Homo sapiens, UniProt P50549 1-477); conditions: protein: recombinant; tags: N-terminal GST; dsDNA, one strand shown
# Chain of ETV1 (P50549 whole entry): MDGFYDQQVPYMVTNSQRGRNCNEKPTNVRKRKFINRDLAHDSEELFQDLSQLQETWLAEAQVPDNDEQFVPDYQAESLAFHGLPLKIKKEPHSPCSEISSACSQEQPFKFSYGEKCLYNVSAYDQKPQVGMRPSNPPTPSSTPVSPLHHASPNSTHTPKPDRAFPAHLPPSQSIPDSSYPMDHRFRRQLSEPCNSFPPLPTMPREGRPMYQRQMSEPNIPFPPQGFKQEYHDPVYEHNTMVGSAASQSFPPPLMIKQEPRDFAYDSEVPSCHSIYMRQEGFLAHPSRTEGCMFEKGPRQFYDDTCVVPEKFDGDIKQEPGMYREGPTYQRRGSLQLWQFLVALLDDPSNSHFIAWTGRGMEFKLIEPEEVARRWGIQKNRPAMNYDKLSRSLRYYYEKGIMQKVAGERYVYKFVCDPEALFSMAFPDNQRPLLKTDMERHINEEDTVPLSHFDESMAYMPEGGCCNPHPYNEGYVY
# Method in brief: as §1
# ERF = biological target: T6, ERF (Homo sapiens, UniProt P50548 1-548); conditions: protein: recombinant; tags: N-terminal GST; dsDNA, one strand shown
# T6 sequence: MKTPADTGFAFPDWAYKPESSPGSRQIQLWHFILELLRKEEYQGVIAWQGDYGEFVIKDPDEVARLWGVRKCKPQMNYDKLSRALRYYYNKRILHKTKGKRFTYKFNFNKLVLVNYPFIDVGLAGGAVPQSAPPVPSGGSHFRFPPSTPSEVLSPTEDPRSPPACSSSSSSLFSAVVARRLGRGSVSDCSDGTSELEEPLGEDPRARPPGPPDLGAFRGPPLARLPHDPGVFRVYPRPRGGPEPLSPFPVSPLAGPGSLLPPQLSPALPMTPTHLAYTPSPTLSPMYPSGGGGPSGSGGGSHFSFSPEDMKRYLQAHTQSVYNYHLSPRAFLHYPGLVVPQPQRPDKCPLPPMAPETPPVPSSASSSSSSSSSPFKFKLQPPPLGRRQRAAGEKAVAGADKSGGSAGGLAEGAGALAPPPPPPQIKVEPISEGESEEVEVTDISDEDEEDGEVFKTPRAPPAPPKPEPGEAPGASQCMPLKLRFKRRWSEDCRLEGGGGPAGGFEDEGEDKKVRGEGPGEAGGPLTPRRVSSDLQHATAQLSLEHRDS
# Method in brief: as §1
# ETV3L = biological target: T7, ETV3L (Homo sapiens, UniProt Q6ZN32 1-361); conditions: protein: recombinant; tags: N-terminal GST; dsDNA, one strand shown
# T7 sequence: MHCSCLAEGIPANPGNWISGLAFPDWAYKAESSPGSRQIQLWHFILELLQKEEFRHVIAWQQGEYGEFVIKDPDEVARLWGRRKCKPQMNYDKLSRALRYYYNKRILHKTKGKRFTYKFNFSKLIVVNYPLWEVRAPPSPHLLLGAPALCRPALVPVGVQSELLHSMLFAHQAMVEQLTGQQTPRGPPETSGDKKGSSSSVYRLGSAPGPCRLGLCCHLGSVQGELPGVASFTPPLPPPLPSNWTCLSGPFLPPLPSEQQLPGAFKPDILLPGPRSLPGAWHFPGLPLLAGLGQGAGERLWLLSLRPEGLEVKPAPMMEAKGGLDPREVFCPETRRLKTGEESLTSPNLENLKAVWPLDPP
# Method in brief: as §1
# ETS2 = biological target: T8, ETS2 (Homo sapiens, UniProt P15036 1-469); conditions: protein: recombinant; tags: N-terminal GST; dsDNA, one strand shown
# T8 sequence: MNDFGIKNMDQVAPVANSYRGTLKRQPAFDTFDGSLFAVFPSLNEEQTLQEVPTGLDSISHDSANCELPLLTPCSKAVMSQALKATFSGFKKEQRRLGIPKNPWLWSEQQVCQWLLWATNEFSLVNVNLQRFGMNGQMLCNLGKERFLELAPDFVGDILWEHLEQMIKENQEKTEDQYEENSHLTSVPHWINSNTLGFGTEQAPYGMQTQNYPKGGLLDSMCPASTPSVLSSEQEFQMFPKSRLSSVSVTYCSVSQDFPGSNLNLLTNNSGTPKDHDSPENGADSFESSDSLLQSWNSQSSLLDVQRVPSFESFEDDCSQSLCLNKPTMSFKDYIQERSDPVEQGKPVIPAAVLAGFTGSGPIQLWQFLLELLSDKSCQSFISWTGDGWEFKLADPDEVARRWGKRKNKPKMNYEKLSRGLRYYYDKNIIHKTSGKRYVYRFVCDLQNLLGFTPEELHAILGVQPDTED
# Method in brief: as §1
# SPDEF = biological target: T9, SPDEF (Homo sapiens, UniProt O95238 1-335); conditions: protein: recombinant; tags: N-terminal GST; dsDNA, one strand shown
# T9 sequence: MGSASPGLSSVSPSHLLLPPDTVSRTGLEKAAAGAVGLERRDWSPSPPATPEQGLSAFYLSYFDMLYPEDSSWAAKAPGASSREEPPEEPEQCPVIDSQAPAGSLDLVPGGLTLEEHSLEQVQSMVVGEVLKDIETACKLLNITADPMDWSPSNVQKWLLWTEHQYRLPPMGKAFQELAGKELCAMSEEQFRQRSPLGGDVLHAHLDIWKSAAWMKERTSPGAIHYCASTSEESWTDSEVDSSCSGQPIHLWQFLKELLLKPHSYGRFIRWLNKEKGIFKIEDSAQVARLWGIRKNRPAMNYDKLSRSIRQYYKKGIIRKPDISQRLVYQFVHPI
# Method in brief: as §1
# ETV7 = biological target: T10, ETV7 (Homo sapiens, UniProt Q9Y603 1-341); conditions: protein: recombinant; tags: N-terminal GST; dsDNA, one strand shown
# T10 sequence: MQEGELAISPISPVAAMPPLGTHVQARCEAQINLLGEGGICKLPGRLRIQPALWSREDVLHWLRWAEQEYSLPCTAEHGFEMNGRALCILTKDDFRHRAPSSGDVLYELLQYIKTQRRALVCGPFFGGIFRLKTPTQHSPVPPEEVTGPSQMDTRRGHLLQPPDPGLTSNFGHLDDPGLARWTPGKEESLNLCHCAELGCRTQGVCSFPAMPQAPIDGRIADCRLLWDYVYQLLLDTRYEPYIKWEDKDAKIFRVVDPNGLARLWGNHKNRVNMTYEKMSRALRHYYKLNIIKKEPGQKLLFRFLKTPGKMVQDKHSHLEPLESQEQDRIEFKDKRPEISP
# Method in brief: as §1
# ELF5 = biological target: T11, ELF5 (Homo sapiens, UniProt Q9UKW6-2 1-255); conditions: protein: recombinant; tags: N-terminal GST; dsDNA, one strand shown
# T11 sequence: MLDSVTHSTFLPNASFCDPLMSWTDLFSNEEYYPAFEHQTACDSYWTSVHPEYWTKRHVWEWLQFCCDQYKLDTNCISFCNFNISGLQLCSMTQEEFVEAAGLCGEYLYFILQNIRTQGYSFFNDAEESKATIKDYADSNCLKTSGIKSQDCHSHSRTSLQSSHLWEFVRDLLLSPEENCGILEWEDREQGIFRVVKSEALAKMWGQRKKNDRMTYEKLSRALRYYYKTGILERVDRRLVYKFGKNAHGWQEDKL
# Method in brief: as §1
# ETV3 = biological target: T12, ETV3 (Homo sapiens, UniProt P41162-2 1-143); conditions: protein: recombinant; tags: N-terminal GST; dsDNA, one strand shown
# T12 sequence: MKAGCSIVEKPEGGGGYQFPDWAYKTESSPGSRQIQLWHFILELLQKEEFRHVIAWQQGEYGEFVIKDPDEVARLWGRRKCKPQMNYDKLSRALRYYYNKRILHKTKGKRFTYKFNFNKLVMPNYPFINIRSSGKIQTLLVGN
# Method in brief: as §1
# ETV6 = ETV6 (Homo sapiens, UniProt P41212 1-452); conditions: protein: recombinant; tags: N-terminal GST; dsDNA, one strand shown
# Chain of ETV6 (P41212 whole entry): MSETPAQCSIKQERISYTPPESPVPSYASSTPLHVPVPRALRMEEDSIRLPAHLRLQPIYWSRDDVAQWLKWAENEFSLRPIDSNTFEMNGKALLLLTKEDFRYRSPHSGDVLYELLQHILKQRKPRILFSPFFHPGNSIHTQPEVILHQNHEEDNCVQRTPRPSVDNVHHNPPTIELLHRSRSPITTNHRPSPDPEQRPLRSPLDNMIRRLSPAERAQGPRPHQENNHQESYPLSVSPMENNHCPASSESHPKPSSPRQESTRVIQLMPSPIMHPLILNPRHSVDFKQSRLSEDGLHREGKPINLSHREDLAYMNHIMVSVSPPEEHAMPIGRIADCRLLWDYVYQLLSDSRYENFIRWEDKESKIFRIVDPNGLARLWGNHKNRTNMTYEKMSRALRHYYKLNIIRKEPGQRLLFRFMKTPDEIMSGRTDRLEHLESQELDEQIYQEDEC
# Method in brief: as §1
sequence,measurement,setting,value
CACGAC,binding signal,FEV,"1.29 fold enrichment (6-mer frequency, TF over GST control)"
same,binding signal,ETV5,"1.28 fold enrichment (6-mer frequency, TF over GST control)"
same,binding signal,HSF1,"1.05 fold enrichment (6-mer frequency, TF over GST control)"
same,binding signal,SPIC,"1.26 fold enrichment (6-mer frequency, TF over GST control)"
same,binding signal,ELF4,"1.35 fold enrichment (6-mer frequency, TF over GST control)"
same,binding signal,ELK4,"1.53 fold enrichment (6-mer frequency, TF over GST control)"
same,binding signal,ETV2,"1.34 fold enrichment (6-mer frequency, TF over GST control)"
same,binding signal,ELF3,"1.32 fold enrichment (6-mer frequency, TF over GST control)"
same,binding signal,ETV1,"1.15 fold enrichment (6-mer frequency, TF over GST control)"
same,binding signal,ERF,"1.22 fold enrichment (6-mer frequency, TF over GST control)"
same,binding signal,ETV3L,"1.26 fold enrichment (6-mer frequency, TF over GST control)"
same,binding signal,ETS2,"1.24 fold enrichment (6-mer frequency, TF over GST control)"
same,binding signal,SPDEF,"1.19 fold enrichment (6-mer frequency, TF over GST control)"
same,binding signal,ETV7,"1.34 fold enrichment (6-mer frequency, TF over GST control)"
same,binding signal,ELF5,"1.24 fold enrichment (6-mer frequency, TF over GST control)"
same,binding signal,ETV3,"1.15 fold enrichment (6-mer frequency, TF over GST control)"
same,binding signal,ETV6,"1.24 fold enrichment (6-mer frequency, TF over GST control)"
